# Assay outcomes deposited in PubChem BioAssay by several laboratories.
# PHOSPHO1 block = blocks human PHOSPHO1 phosphatase activity | 1.1% of 290,000 active | inhibition, % at 13.3 µM | Q8TCT1 | recombinant PHOSPHO1, absorbance phosphatase assay; in the data active = inhibition above about 60%
# esBAF inh = inhibitors of esBAF chromatin remodeling in mouse ES cells. Bmi1-luciferase knock-in reporter, 24 h; 100% = twice the neutral-well signal. 2% of 350,000 active. AID 602393. reporter increase, % at 12.5 µM; in the data active = activation above about 40%;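 note: 0% = median of the plate's neutral control wells and 100% = double that signal; a rise in the Bmi1 reporter signal indicates esBAF inhibition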
# Wnt bcat act = Wnt/beta-catenin pathway activation; 1.2% of 300,000 active; Wnt/beta-catenin reporter cell assay, activator, plate reader; activation, % at 9.35 µM; in the data active = activation above about 30%, passing the limit was not always enough;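 note: 0% = neutral control wells and 100% = positive control wells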
# MITF act = MITF TRPM1 promoter activation in melanoma cells; activation, % at 12.5 µM; SK-MEL-5 TRPM1-promoter luciferase, 24 h; % of positive control, neutral wells = 0; 0.75% of 300,000 active;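 active = mean activation of at least 80% with every replicate also reaching 80%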;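 note: 0% = neutral control wells and 100% = parthenolide positive control wells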
# APOBEC3G inh = inhibitors of human APOBEC3G DNA deaminase; Q9HC16; recombinant A3G, ssDNA deamination FAM/TAMRA fluorescence; inhibition, % at 20 µM; 0.28% of 330,000 active;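 active = inhibition of at least 40% at 20 µM, with no more than 30% in the related APOBEC3A deaminase screen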;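 note: plate controls were DMSO wells with A3G for no effect and wells lacking A3G enzyme for full effect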
# Target sequence (Q9HC16 whole entry, looked up): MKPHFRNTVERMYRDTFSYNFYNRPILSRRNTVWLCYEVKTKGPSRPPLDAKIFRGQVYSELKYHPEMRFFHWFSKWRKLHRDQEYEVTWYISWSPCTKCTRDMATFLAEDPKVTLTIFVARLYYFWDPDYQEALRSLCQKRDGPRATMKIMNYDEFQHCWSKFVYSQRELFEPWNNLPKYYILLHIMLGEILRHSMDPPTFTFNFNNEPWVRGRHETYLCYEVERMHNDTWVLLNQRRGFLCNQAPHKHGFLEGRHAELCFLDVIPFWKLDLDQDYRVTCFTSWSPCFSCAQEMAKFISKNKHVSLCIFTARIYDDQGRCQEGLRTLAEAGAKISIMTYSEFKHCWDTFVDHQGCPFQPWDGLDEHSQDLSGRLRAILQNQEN
# A3A deaminase = inhibitors of human APOBEC3A DNA deaminase. recombinant A3A, FAM/TAMRA ssDNA deamination fluorescence. 0.41% of 330,000 active. inhibition, % at 20 µM. P31941. AID 493011;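 active = at least 40% inhibition at 20 µM here, with at most 30% in a related deaminase screen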;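 note: plate controls were A3A with DMSO for no effect and wells lacking A3A enzyme for full effect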
# Target sequence (P31941 whole entry, looked up): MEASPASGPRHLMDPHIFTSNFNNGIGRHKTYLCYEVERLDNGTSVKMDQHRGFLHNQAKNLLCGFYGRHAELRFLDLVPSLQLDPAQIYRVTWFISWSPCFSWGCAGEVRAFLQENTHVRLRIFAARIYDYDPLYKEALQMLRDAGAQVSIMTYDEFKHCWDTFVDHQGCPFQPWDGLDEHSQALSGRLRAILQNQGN
# Starred values were filed as active, the others as inactive; u = inconclusive; x = no result given. Most compounds without a hit are left out; they make up all but 3.6% or so of the library.
SMILES,PHOSPHO1 block,esBAF inh,Wnt bcat act,MITF act,APOBEC3G inh,A3A deaminase
O=C(Nc1ccccc1F)N1C[C@H]2[C@@H](c3ccccc31)[C@@H](CO)N2C(=O)C1CC1,x,26,x,x,x,x
CCS(=O)(=O)Nc1ccc2c(c1)C(=O)N(C)C[C@H](OC)[C@@H](C)CN(C)[C@@H](C)CO2,x,3,x,x,x,x
CN(C)C(=O)c1cccc(-c2ccc3c(c2)[C@H]2[C@H](CCN2C(=O)c2ccccc2F)[C@H](CO)N3)c1,x,11,x,x,x,x
O=C(c1ccc2noc(-c3ccccc3)c2c1)N1CCN(c2ccccc2)CC1,x,-2,-4,8,-13,-3
Cc1ccc(OCC(=O)Nc2cccc(O)c2)cc1C,16,18,49*,104*,-3,-2
CCN(CC)c1ccc(NC(=O)c2cncc(Br)c2)cc1,37,x,x,58,-4,0
CCCCN(C)C(=O)c1cc2cc3cc(OC)ccc3nc2o1,36,x,44*,68,-5,-1
C=CCN1N=C(/C=C/c2ccc(C)cc2)CCC1=O,20,56*,6,53,-3,2
COC(=O)N=Nc1c(O)[nH]c2ccc(Br)cc12,33,-15,53*,-12,-2,7
N/C(=N\OC(=O)c1ccccc1)c1cccnc1,32,56*,51*,17,5,0
Cc1c(CN2CCC(n3nccc3NC(=O)C3CCOC3)CC2)[nH]c2ccccc12 (stereo unspecified),66*,-1,-1,-8,-5,-2
COc1ccc(NC(=O)CSc2nc3ccccc3n2-c2ccccc2)c([N+](=O)[O-])c1,-2,x,-5,-7,-2,-1
COc1ccccc1OCc1nc2ccccc2[nH]1,4,12,64*,u,-7,-1
CCOC(=O)c1sc(NC(=O)Nc2ccc(Cl)cc2)nc1C,38,61*,39*,x,-1,2
O=C(C[C@@H]1C=C[C@H](NC(=O)C2CCOCC2)[C@@H](CO)O1)NCCc1cscn1,x,-5,x,x,x,x
CC=Cc1ccc2n(c1=O)C[C@H]1[C@H](CO)[C@@H](C(=O)NCC(F)(F)F)N(CCc3ccccc3)[C@@H]21 (mixture of isomers),x,1,x,x,x,x
Cc1ccc(-n2c(C)nn(CCOc3ccccc3)c2=O)cc1,30,45*,19,65,3,3
[O-][N+](=Cc1ccccc1)c1ccc(Cl)cc1,x,x,38*,71,x,x
O=C(Nc1cccc(O)c1)c1ccc(NC(=O)c2cccs2)cc1,46,x,0,103*,-5,-6
COc1ccc(-c2cn(CC3CCCCC3)nn2)cc1,10,67*,18,88*,-3,0
C[C@@H]1CCCCO[C@H](CN(C)C(=O)Nc2ccc(F)cc2)[C@H](C)CN([C@H](C)CO)C(=O)c2cc(NC(=O)c3ccccc3)ccc2O1,x,3,x,x,x,x
CC1CCCCN1S(=O)(=O)c1ccc(C(=O)Nc2sccc2C(N)=O)cc1 (stereo unspecified),-22,83*,13,58,11,0
CCOc1ccc(C2C=C(c3ccc(C)cc3)Nc3nnnn32)cc1 (stereo unspecified),-4,x,x,x,-10,-4
Nc1c(-c2ccc(Cl)cc2)cnn1-c1ccccc1,-29,31,u,92*,-7,-2
COc1ccc(NC(=O)Nc2ccc3c(c2)C(=O)N([C@H](C)CO)C[C@@H](C)[C@@H](CN(C)Cc2ccc(C(=O)O)cc2)OCCCC[C@H](C)O3)cc1,x,-4,x,x,x,x
SMILES,PHOSPHO1 block,esBAF inh,Wnt bcat act,MITF act,APOBEC3G inh,A3A deaminase
C[C@@H]1CN([C@H](C)CO)C(=O)c2cccc(NS(=O)(=O)c3cn(C)cn3)c2O[C@H]1CN(C)C(=O)Nc1ccc2c(c1)OCO2,x,0,x,x,x,x
CN(C(=O)CSc1nnc(-c2ccco2)o1)C1CCCCC1,1,41*,x,48,-6,-4
O=C1CSC(=Nc2ccccc2Cl)N1,-8,x,6,x,0,3
CC(C)(C)N=Cc1cc(-c2ccccc2)sc1O,11,74*,63*,x,-2,-2
N#CC(C#N)=Cc1cccn1-c1ccc(C(=O)O)cc1,8,x,-1,1,41,81
CCOc1nc(Nc2ccccc2F)nc(OCC)n1,4,-1,0,x,1,2
C[C@H](CO)N1C[C@H](C)[C@@H](CN(C)C(=O)Cc2ccncc2)Oc2cc(C#CC3CC3)ccc2S1(=O)=O,x,-1,x,x,x,x
NC(=O)Nc1ccc(C(=O)OCC(=O)N(Cc2ccccc2)C2CCS(=O)(=O)C2)cc1 (stereo unspecified),20,-2,-1,-11,-7,2
N#C[C@@H]1N[C@@H](CO)[C@@H]1c1ccccc1,x,-6,x,x,x,x
O=C(COc1ncnc2ccccc12)c1ccc(Cl)cc1,-18,u,10,27,3,1
COc1ccc(OCc2n[nH]c(=S)o2)cc1,88*,5,x,-1,-7,-4
COc1ccc(CN(C)C[C@H]2Oc3ccc(NC(=O)C4CCCCC4)cc3C(=O)N([C@H](C)CO)C[C@@H]2C)cc1,x,1,x,x,x,x
COCCCn1nnnc1SCC(=O)Nc1ccc2c(c1)OCCO2,35,-2,-1,14,-6,-4
O=C(O)C1=C[C@@H](C2CC2)C[C@@H](OCCCCO)O1,x,0,3,1,-6,-1
Cn1nc(-c2ccc(S(N)(=O)=O)s2)cc1C(F)(F)F,15,-12,0,6,-8,-2
C[C@H]1CN([C@@H](C)CO)C(=O)c2cc(-c3cccnc3)cnc2O[C@@H]1CN(C)C(=O)Nc1ccc(C(F)(F)F)cc1,x,0,x,x,x,x
Nc1ccc(Nc2nc(-c3ccncc3)cs2)cc1,81*,35,10,120*,-4,-4
O=C(OCC(=O)C12CC3CC(CC(C3)C1)C2)c1ccc(O)cc1O,x,51*,8,49,-6,0
O=C(O)c1ccc(N/N=C/c2cc3c(cc2[N+](=O)[O-])OCO3)cc1,24,67*,-2,-24,-3,0
NNC(=O)CN1C(c2ccccc2)=Nc2ccc(Br)cc2C1c1ccccc1 (stereo unspecified),16,x,3,-1,-14,-1
C[C@H](CO)N1C[C@H](C)[C@@H](CN(C)Cc2cccnc2)Oc2cc(C#CCN(C)C)ccc2S1(=O)=O,x,2,x,x,x,x
COc1ccc(S(=O)(=O)N(C)C[C@H]2Oc3ccc(NC(=O)NC4CCCCC4)cc3CC(=O)N([C@H](C)CO)C[C@@H]2C)cc1,x,1,x,x,x,x
CCc1ccc(C(=O)c2cncc(Br)c2)cc1,-6,46*,20,63,-1,2
Cc1cc(N2CCOCC2)nc2ccc(NC(=O)CCC(=O)N3CCN(c4ccccc4)CC3)cc12,36,53*,4,80,-5,-1
